Assay results published in PubChem BioAssay AID651719 (The Scripps Research Institute Molecular Screening Center, 2012).
The whole screen tested about 360,000 compounds, of which about 1,600 (0.44%) were called active.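 The calls were made as follows: active = inhibition above the screen-wide average plus 3 SD (cut at about 13% in these data); inactive = the rest.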 The entries come from a sample that favours actives as a whole.

molecular target: Galanin receptor type 3 (Homo sapiens) (UniProt O60755); test: blockers of human galanin receptor 3 – cell-based, fluorescence readout, primary screen (AID 651719); conditions: HEK293 GalR3-CNG cAMP membrane potential fluorescence; at 3 µM; hits give high values; galR3 body fused to GalR1 C-terminus;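 also: forskolin and galanin both at EC90 stimulate the cells; cAMP rise reported by CNG channel membrane potential dye signal; 0% = forskolin plus galanin with DMSO and 100% = forskolin alone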
Sequence (O60755 1-299 limits assumed): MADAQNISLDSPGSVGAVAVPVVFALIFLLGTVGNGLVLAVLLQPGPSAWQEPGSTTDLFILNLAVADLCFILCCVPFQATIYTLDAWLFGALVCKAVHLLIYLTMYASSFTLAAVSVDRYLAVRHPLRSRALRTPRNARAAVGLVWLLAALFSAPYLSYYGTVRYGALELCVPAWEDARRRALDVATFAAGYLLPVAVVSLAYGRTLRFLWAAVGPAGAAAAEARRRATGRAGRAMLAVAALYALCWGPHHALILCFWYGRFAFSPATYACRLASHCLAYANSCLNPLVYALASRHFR

inhibition, inactive:
CC(C[N+](C)(C)C)OC(N)=O (configuration not stated) -2.23%
Cc1cc(OC(=O)NCCc2ccc(F)cc2)ccc1F -6.58%
CCOc1ccccc1C(=O)N1CCC[C@@H]1C(=O)N1CCC[C@H]1C(=O)NCc1ccccc1 -4.67%
COc1ccc(-c2cc(C(F)(F)F)nc(SCCC(=O)NCc3ccco3)n2)cc1 -3.08%
COC(=O)Cc1ccc(OCC(=O)Nc2ccc(OC(F)(F)F)cc2)cc1 0.64%
COC(=O)c1c(-c2ccc(OC)cc2)c2c(c3c4cc(OC)ccc4n(S(=O)(=O)c4ccc(F)cc4)c13)C(=O)N(C)C2 -4.47%
CCOC(=O)/C=C/c1ccccc1O -6.85%
COC(=O)C1=C(C)N(Cc2cccc(C(F)(F)F)c2)C(=NCc2ccccc2)NC1c1ccccc1C(F)(F)F (configuration not stated) -3.46%
Cc1c(C=O)c2ccccc2n1CCOc1ccccc1 2.42%
CCOc1ccc(C(C)=O)cc1COC(=O)CNC(=O)c1cccs1 -0.09%
CCOC(=O)CNC(=O)N(C)[C@H]1C[C@H]2c3[nH]c4c(-c5ccc6c(c5)OCO6)cccc4c3CCN2C(=O)[C@H]1[C@H](C)O -5.71%
Cc1c(N=Nc2ccc(N(C)C)cc2)c(=O)n(-c2ccccc2)n1C 4.41%
C[C@H](CO)N1C[C@H](C)[C@@H](CN(C)C(=O)Nc2ccccc2F)OCc2cn(nn2)CCCC1=O -5.31%
Nc1ncnc2c1ncn2[C@@H]1O[C@H](C(=O)N2CCSC2)[C@@H](O)[C@H]1O -5.85%
CC(Nc1ccc([N+](=O)[O-])cc1[N+](=O)[O-])c1ccccc1 (configuration not stated) -6.77%
COc1ccccc1-c1c(C#N)c(N)nc2c1CCC2 -3.19%
COCCCNC(=O)C[C@H]1C[C@@]2(C(=O)OC)C(=C[C@H](C(C)(C)C)O[C@@H]2C)N(Cc2ccc3c(c2)OCO3)C1=O -0.33%
CC1CN(c2nc(Nc3ccccc3)nc(N)c2[N+](=O)[O-])CC(C)O1 (configuration not stated) -0.56%
COC(=O)C1=C(C)NC(=S)NC1c1ccc(OC)cc1 (configuration not stated) -6.49%
CCc1c(C)nc(SCC(=O)NC2CCCC2)[nH]c1=O -6.61%
Cc1cc(C(=O)OCC(=O)N2c3ccccc3NC(=O)C2(C)C)c(C)n1-c1ccccc1 -4.87%
COC(=O)[C@]12C[C@H](CC(=O)NCCc3ccccc3OC)C(=O)N(Cc3ccccc3)C1=C[C@H](C(C)C)O[C@@H]2C1CC1 -6.79%
c1ccc(CNc2ncnc3[nH]ncc23)cc1 -4.19%
COc1ccccc1NC(=S)N1CCN(C(c2ccccc2)c2ccccc2)CC1 -3.76%
COC(=O)[C@]12C[C@H](CC(=O)NCc3ccccc3)C(=O)N(CCC3=CCCCC3)C1=C[C@H](C(C)(C)C)O[C@@H]2C -4.94%
Nc1[nH]c(C(=O)c2ccccc2)c(-c2ccc(Cl)cc2Cl)c1C(=O)c1ccccc1 -7.95%
Cc1c(C(=O)NCCCc2ccccc2)cccc1[N+](=O)[O-] -5.51%
COC(=O)Cc1nnn2c1[C@H](C)[C@@H](OC)c1cc(Br)ccc1-2 -5.13%
O=S1(=O)c2ccc(Br)cc2-n2nncc2CN1Cc1cccc(Cl)c1 -7.46%
COC(=O)[C@]12C[C@H](CC(=O)NCCCCc3ccccc3)C(=O)N(Cc3ccc4c(c3)OCO4)C1=C[C@H](C(C)(C)C)O[C@@H]2C -7.85%
O=C(NCc1ccccc1)[C@H]1CCCN1C(=O)[C@H]1CCCN1C(=O)c1cc(F)cc(F)c1 -0.96%
CN1C(=O)C2CC(O)C(SC3CC4C(=O)N(C)C(=O)C4CC3O)CC2C1=O (configuration not stated) -2.8%
O=C1Nc2ccccc2C1=NN=Cc1ccco1 -6.76%
Cc1cc(N2CCN(C(=O)OC(C)(C)C)C[C@H]2C)ccc1N1CCN(Cc2ccccc2)[C@H](C)C1 -6.01%
CCCCCCCCN1C(=O)[C@@H](CC(=O)NCCCC)C[C@@]2(C(=O)OC)C1=C[C@H](C(C)(C)C)O[C@@H]2C -5.71%
Cc1[nH]c2ccccc2c1CC(=O)Nc1ccc(Nc2cccnc2)c(-c2cccc(Cl)c2)c1 -2.4%
O=C(Nc1ccc(CN2CCOCC2)cc1)c1cc(Cl)ccc1Cl -7.17%
CC(=O)c1ccc(NC(=O)C(C)N(C)CC(=O)Nc2ccccc2Cl)cc1 (configuration not stated) -3.44%
Cc1ccc(NC(=O)N2c3ccccc3SC2c2ccco2)c(C)c1 (configuration not stated) -5.21%
CN1C(=O)C(Br)(Br)CC1c1cccnc1 (configuration not stated) -8.3%
C=CCN1C(=O)N(Cc2ccccc2)c2ccccc2S1(=O)=O -6.64%
CCN(CC(=O)Nc1cc(Cl)ccc1C)C(=O)CSCc1ccccc1 -6.08%
N#Cc1ccc(OCCCN2CCC(C(O)(c3ccccc3)c3ccccc3)CC2)c(F)c1 -9.27%
COc1cccc(OCc2cc(C(=O)N3CCN(C(=O)c4ccco4)CC3)no2)c1 -10.3%
O=C(N[C@H](Cc1ccccc1)C(=O)N1CCCN(Cc2cccs2)CC1)[C@H]1O[C@@H](n2ccc(=O)[nH]c2=O)[C@H](O)[C@@H]1O -5.35%
COc1cc(Nc2nc3ccc(Cl)cc3n3cnnc23)cc(OC)c1OC -10.3%
Cn1cnc([N+](=O)[O-])c1Sc1n[nH]c(N)n1 -10.2%
CC(=O)N1c2ccc(S(=O)(=O)N3CCC(C(=O)N4CCN(c5ccccc5)CC4)CC3)cc2CC1C (configuration not stated) 0.42%
OC[C@@H]1CN(Cc2cccs2)C[C@H](n2cnc3c(NC4CCCC4)ncnc32)O1 -8.57%
COc1ccc(OC)c(C(=O)NC2CCCc3c2cnn3-c2cc(C)cc(C)c2)c1 (configuration not stated) -8.72%
COc1ccc(C(C)(O)c2nc(-c3ccc(C)c(C)c3)cs2)cc1 (configuration not stated) -5.12%
OC(c1ccccc1)(c1ccccc1)C1CCN(CCCOc2ccc(-c3ccsc3)cc2)CC1 -4.38%
Cc1ccc(S(=O)(=O)N2CCCCC2)cc1NC(=O)[C@@H]1CCCN1C(=O)c1cccs1 -1.7%
Cc1ccc2nc(-c3ccc(CN4CCC(n5cc(-c6ccccc6)[nH]c5=O)CC4)cc3)c(-c3ccccc3)nc2c1 -5.31%
COc1ccc(S(=O)(=O)Nc2ccc3c(c2)C(=O)N([C@H](C)CO)C[C@H](C)[C@@H](CN(C)C)OCCCC[C@H](C)O3)cc1 -6.44%
Clc1c(OCCCn2ccnc2)ccc2ccccc12 -12.1%
COC(=O)C1=C(C)N(Cc2ccccc2C(F)(F)F)C(=NCC2CC2)NC1c1cccc(Cl)c1 (configuration not stated) -5.91%
O=C(/C=C/c1c(Cl)cccc1Cl)NCc1ccccc1 -6.6%
Brc1ccc(COCCc2cn(Cc3ccccc3)c3ccccc23)cc1 3.44%
COc1cc2c(cc1OC)CN(C(=O)c1cc(S(=O)(=O)N3CCCCC3)ccc1Cl)CC2 -3.04%
COc1ccc(-c2ccc3c(n2)CCCN3S(=O)(=O)c2ccc(C)cc2)cc1 -6.68%
CN1CCCCC(NC(=O)C(C)(C)C)C1=O (configuration not stated) -7.34%
CCCCNc1cccc2c1S(=O)(=O)N[C@@H](C)CO2 0.83%
Cc1ccc(S(=O)(=O)N2CCN(C(=O)COC(=O)c3c(C)noc3C)CC2)c(C)c1 -3.17%
CN(C)C(=O)N1CCN(C(=O)[C@@H](Cc2ccccc2)NC(=O)[C@H]2O[C@@H](n3ccc(N)nc3=O)[C@H](O)[C@@H]2O)CC1 -7.47%
CC(=O)c1cccc(OCc2cc(C(=O)NC(C)Cc3cccnc3)no2)c1 (configuration not stated) 0.17%
COCCNC(=S)N(C)[C@H]1C[C@H]2c3[nH]c4ccccc4c3CCN2C[C@H]1[C@H](C)O -3.71%

inhibition, active:
COC(=O)c1cccc([N+](=O)[O-])c1CS(=O)(=O)c1ccc(C)cc1 13.8%
Cc1c(Cl)cccc1NC(=O)CSc1ccc(-c2cccnc2)nn1 14.3%
COc1ccc(-c2cc(C(F)(F)F)nc(S(C)(=O)=O)n2)cc1OC 20.7%
Cc1ccc(S(=O)(=O)N2CCN(C(=O)COC(=O)c3c(C)cc(C)cc3C)CC2)c(C)c1 14.7%
COc1ccc(-c2csc(-c3cccs3)n2)cc1OC 14.8%
CCN1/C(=C\c2ccc3ccccc3[n+]2CC)Sc2cc(C)ccc21 45.8%
COc1ccc(CCNc2nc3ccc(C)cc3n3cnnc23)cc1OC 18.6%
N#Cc1c(N)nc2c3c(sc(=N)c2c1N)NC(=O)CC3c1ccccc1Cl (configuration not stated) 62.4%
CCN(CC(=O)NCc1ccc(Cl)cc1)C(=O)CSc1ccccc1 46.6%
COc1ccc(N(C(=O)CNC(=O)c2ccco2)C(C(=O)NCC2CCCO2)c2ccccc2)cc1Cl (configuration not stated) 17.1%
O=C(Nc1ccc(CSc2ccccc2)cc1)c1ccc(CN2CCOCC2)cc1 95.3%
CC(C)(CNC(=O)c1ccc(Cl)c(S(=O)(=O)N2CCc3ccccc3C2)c1)N1CCOCC1 98.3%
O=C(CC1C(=O)NCCN1CC(c1ccccc1)c1ccccc1)NCCc1cn[nH]c1 (configuration not stated) 13.4%
O=C(/C=C/c1c(F)cccc1Cl)Nc1nn[nH]n1 13.1%
C#Cc1ccc(NC(=O)C2(C)CCN2C(=O)Cc2ccc(-c3ccccc3)cc2)cc1 (configuration not stated) 44.5%
